Out of some 39,000 compounds screened, about 3,300 (8.5%) were called active. Only a selection was taken, and actives are over-represented in it overall.
Tested on: HepG2
Assay: cytotoxicity call (relative viability < 0.9)
Details: 10 µM

SMILES | cytotoxicity call
C[C@H](CO)N1C[C@H](C)[C@@H](CN(C)Cc2ccc(Oc3ccccc3)cc2)Oc2ccc(NC(=O)Cc3cn(C)c4ccccc34)cc2C1=O | active
C=CCOC(=O)[C@@H]1[C@H]2C(=O)O[C@H](c3ccccc3)[C@H](c3ccccc3)N2[C@H](c2ccc(OCCOC(=O)NCCCCCC(=O)NO)cc2)[C@]12C(=O)Nc1ccccc12 | inactive
C[C@@H]1CN([C@@H](C)CO)C(=O)c2cc(NC(=O)NC3CCCCC3)ccc2O[C@@H](C)CCCCO[C@@H]1CN(C)Cc1ccc2c(c1)OCO2 | inactive
Cc1noc(C)c1NC(=O)N(C)C[C@H]1OCCCC[C@H](C)Oc2ccc(NC(=O)c3ccccc3)cc2C(=O)N([C@H](C)CO)C[C@@H]1C | inactive
C[C@@H](NC(=O)[C@@H]1CCCC[C@H]1C(=O)O)c1ccccc1.C[C@@H](NC(=O)[C@H]1CCCC[C@H]1C(=O)O)c1ccccc1 | inactive
C[C@H]1CN([C@@H](C)CO)C(=O)c2cccc(NC(=O)C3CC3)c2O[C@@H]1CN(C)S(=O)(=O)c1ccccc1 | inactive
O=C(C[C@H]1C[C@H]2c3cc(NC(=O)Nc4ccccc4F)ccc3O[C@H]2[C@H](CO)O1)NCc1ccc(Oc2ccccc2)cc1 | inactive
COc1ccc(S(=O)(=O)Nc2cccc3c2O[C@@H](CN(C)C(=O)NC(C)C)[C@H](C)CN([C@@H](C)CO)C3=O)cc1 | inactive
N=C(N=C(N)N)N1CCOCC1 | inactive
C[C@@H]1CCCCO[C@@H](CN(C)C)[C@H](C)CN([C@H](C)CO)C(=O)c2cc(NC(=O)Nc3cccc4ccccc34)ccc2O1 | inactive
C[C@@H]1CN([C@@H](C)CO)S(=O)(=O)c2ccc(C3=CCCCC3)cc2O[C@H]1CN(C)C(=O)C1CCOCC1 | inactive
Cc1ccc(S(=O)(=O)Nc2ccc3c(c2)C(=O)N([C@H](C)CO)C[C@H](C)[C@H](CN(C)Cc2ccc4c(c2)OCO4)OCCCC[C@@H](C)O3)cc1 | inactive
C[C@@H]1CN([C@@H](C)CO)C(=O)c2cc(NC(=O)Nc3ccccc3)ccc2O[C@@H](C)CCCCO[C@@H]1CN(C)S(=O)(=O)c1ccc(Cl)cc1 | inactive
COc1ccc(NC(=O)N(C)C[C@H]2Oc3c(NC(=O)CCCCCC(=O)Nc4ccccc4N)cccc3C(=O)N([C@@H](C)CO)C[C@H]2C)cc1 | inactive
C=CCOC(=O)[C@H]1[C@@H]2C(=O)O[C@@H](c3ccccc3)[C@@H](c3ccccc3)N2[C@@H](c2ccc(OCCOC(=O)[C@H]3C[C@H]4C(=O)N[C@@H](Cc5ccccc5)C(=O)N4[C@H]3c3ccc(O)cc3)cc2)[C@]12C(=O)Nc1ccccc12 | inactive
CC(C)CC#Cc1ccc2c(c1)O[C@H](CN(C)C(=O)c1ccccn1)[C@@H](C)CN([C@@H](C)CO)S2(=O)=O | inactive
O=C(C[C@H]1C=C[C@H](NC(=O)c2ccncc2)[C@H](CO)O1)NCc1ccncn1 | inactive
C[C@H]1CN([C@@H](C)CO)C(=O)c2c(c3ccccc3n2C)-c2ccccc2CO[C@@H]1CN(C)Cc1ccccc1 | inactive
COc1cccc(-c2cccc(-c3nc(C(=O)NCC(F)(F)F)cc4c3[C@@H](CCO)N([S@](=O)C(C)(C)C)C4)c2)c1 | inactive
CCOC(=O)Cc1c(C)[nH]c(=O)[nH]c1=O | inactive
Cc1noc(C)c1S(=O)(=O)Nc1ccc2c(c1)C(=O)N([C@H](C)CO)C[C@@H](C)[C@@H](CN(C)Cc1ccncc1)O2 | inactive
C/C=C/c1ccc2c(c1)O[C@@H](CN(C)Cc1ccc(C(=O)O)cc1)[C@H](C)CN([C@H](C)CO)S2(=O)=O | inactive
C[C@H]1CN([C@@H](C)CO)C(=O)c2cccc(NC(=O)Nc3ccc(F)cc3)c2O[C@@H]1CN(C)C(=O)Nc1ccc(C(F)(F)F)cc1 | inactive
COc1ccc(NC(=O)Nc2ccc3c(c2)CC(=O)N([C@@H](C)CO)C[C@@H](C)[C@@H](CN(C)C(=O)Nc2ccc(C(F)(F)F)cc2)O3)cc1 | inactive

SMILES | cytotoxicity call
C[C@@H]1CN([C@H](C)CO)C(=O)c2c(c3ccccc3n2C)-c2ccccc2CO[C@@H]1CN(C)Cc1ccccc1 | active
CC(=O)N[C@@H](Cc1ccccc1)C(=O)O | inactive
Cc1noc(C)c1NC(=O)Nc1ccc2c(c1)C(=O)N([C@@H](C)CO)C[C@H](C)[C@H](CN(C)S(=O)(=O)c1ccc(F)cc1)OCCCC[C@H](C)O2 | inactive
O=C(C[C@H]1C=C[C@@H](NC(=O)Cc2ccccn2)[C@H](CO)O1)NCCCN1CCOCC1 | inactive
COc1ccc(NC(=O)Nc2ccc3c(c2)C(=O)N([C@H](C)CO)C[C@@H](C)[C@H](CN(C)S(=O)(=O)c2ccc(C)cc2)OCCCC[C@H](C)O3)cc1 | active
COc1cccc(C#Cc2ccc3c(c2)O[C@@H](CN(C)C(C)=O)[C@H](C)CN([C@@H](C)CO)S3(=O)=O)c1 | inactive
C[C@H](CO)N1C[C@H](C)[C@H](CN(C)C(=O)c2ccccn2)Oc2cc(C#Cc3ccccc3)ccc2S1(=O)=O | inactive
CC(C)=CCCC(C)(O)C1CC=C(C)CC1 (stereo not given) | active
CC(C)=CCc1c2c(c3occ(-c4ccc(O)c(O)c4)c(=O)c3c1O)C=CC(C)(C)O2 | active
Cc1noc(C)c1S(=O)(=O)N(C)C[C@H]1OCCCC[C@H](C)Oc2ccc(NC(=O)Nc3ccc(C(F)(F)F)cc3)cc2C(=O)N([C@@H](C)CO)C[C@@H]1C | active
C[C@@H]1CN([C@@H](C)CO)C(=O)c2cc(NC(=O)Cc3ccccc3)ccc2O[C@@H]1CN(C)Cc1ccc(-c2ccccc2)cc1 | active
C[C@H]1CN([C@@H](C)CO)C(=O)c2cccc(NC(=O)c3ccc(-c4nccs4)cc3)c2O[C@H]1CN(C)Cc1ccc(-c2ccccc2)cc1 | inactive
CCC(NC(C)C)C(O)c1ccc(O)c(O)c1.CS(=O)(=O)O (stereo not given) | inactive
C[C@@H]1CCCCO[C@H](CN(C)C(=O)Cc2ccccc2)[C@H](C)CN([C@H](C)CO)C(=O)c2cc(NC(=O)CCC(F)(F)F)ccc2O1 | inactive
O=C(C[C@H]1CC[C@H]2[C@@H](COC[C@H](O)CN2S(=O)(=O)c2cccc(Cl)c2)O1)NCCCN1CCOCC1 | inactive
Cc1noc(C)c1NC(=O)N(C)C[C@@H]1Oc2ccc(NC(=O)Nc3ccc(C(F)(F)F)cc3)cc2CC(=O)N([C@H](C)CO)C[C@@H]1C | inactive
O=C(NC1CCC1)[C@H]1[C@H](CO)[C@H]2Cn3c(cccc3=O)[C@H]2N1CC1CCOCC1 | inactive
Cc1c(C)n2c3c(=O)n(C)c(=O)n(C)c3nc2n1CCO | inactive
C=CCOC(=O)N(C)C[C@@H]1OCCCC[C@H](C)Oc2ccc(NC(=O)Nc3ccccc3)cc2C(=O)N([C@@H](C)CO)C[C@H]1C | inactive
Cc1nc(-c2ccncc2)sc1CN | inactive
C[C@@H]1CCCCO[C@@H](CN(C)Cc2ccc(Cl)c(Cl)c2)[C@@H](C)CN([C@H](C)CO)C(=O)c2cc(NC(=O)Cc3ccccc3)ccc2O1 | active
Nc1nc(Cl)nc2c1ncn2[C@H]1C[C@@H](O)[C@@H](CO)O1 | inactive
C[C@H](CO)N1C[C@H](C)[C@H](CN(C)C(=O)Nc2ccc3c(c2)OCO3)Oc2ccc(NS(=O)(=O)c3cn(C)cn3)cc2CC1=O | inactive
COc1ccc(NC(=O)N(C)C[C@H]2OCCCC[C@@H](C)Oc3ccc(NS(=O)(=O)c4cccs4)cc3C(=O)N([C@H](C)CO)C[C@H]2C)cc1 | inactive

SMILES | cytotoxicity call
C[C@H](CO)N1C[C@H](C)[C@H](CN(C)C(=O)NC2CCCCC2)OCCCC[C@H](C)Oc2ccc(NS(=O)(=O)c3ccccc3)cc2C1=O | active
C[C@@H]1CN([C@H](C)CO)C(=O)c2cc(NC(=O)Nc3ccccc3)ccc2O[C@@H]1CN(C)Cc1ccc(Oc2ccccc2)cc1 | active
C[C@@H]1CN([C@@H](C)CO)C(=O)Cc2cc(NC(=O)Nc3ccc4c(c3)OCO4)ccc2O[C@@H]1CN(C)Cc1ccc(Oc2ccccc2)cc1 | active
Cc1noc(C)c1S(=O)(=O)Nc1cccc2c1O[C@H](CN(C)C(=O)Nc1ccc3c(c1)OCO3)[C@H](C)CN([C@@H](C)CO)C2=O | inactive
CNC[C@@H]1Oc2ccc(NC(=O)Cn3cnnn3)cc2CC(=O)N([C@@H](C)CO)C[C@@H]1C | inactive
Cc1ccc(S(=O)(=O)Nc2ccc3c(c2)C(=O)N([C@@H](C)CO)C[C@@H](C)[C@H](CN(C)C(=O)NC2CCCCC2)OCCCC[C@H](C)O3)cc1 | inactive
COC(=O)c1c(CC[C@@H](CO)NC(=O)N2CCC[C@H]2Cn2cc(Cc3ccccc3)nn2)oc(C(C)=O)c1C(=O)OC | inactive
COc1ccc([Si](C)(C)[C@@H]2[C@@H](CCO)O[C@]3(C(=O)N(Cc4ccc(N5C(=O)c6cccc7cccc5c67)cc4)c4ccccc43)[C@H]2C)cc1 | active
COCC(=O)N[C@@H]1C=C[C@H](CC(=O)N2CCCCC2)O[C@@H]1CO | inactive
CNC(=O)C[C@@H]1CC[C@@H]2[C@H](COC[C@@H](O)CN2C(=O)c2ccccn2)O1 | inactive
COS(=O)(=O)[O-].COc1cc(N)cn[n+]1-c1ccccc1 | active
C[C@@H]1CN([C@@H](C)CO)C(=O)c2cc(NS(=O)(=O)c3ccccc3)ccc2O[C@@H](C)CCCCO[C@H]1CN(C)C(=O)Nc1cccc2ccccc12 | active
O=C1CN(S(=O)(=O)Cc2ccccc2)C[C@H]2[C@H](c3ccc(C#Cc4ccc(F)cc4)cc3)[C@H](CO)N12 | inactive
C[C@@H]1CCCCO[C@H](CN(C)Cc2ccc(Cl)c(Cl)c2)[C@@H](C)CN([C@H](C)CO)C(=O)c2cc(NC(=O)NC3CCCCC3)ccc2O1 | inactive
COc1cc2c(cc1OC)CN(CCc1ccc(NC(=O)c3cccc4c(=O)c5cccc(OC)c5[nH]c34)cc1)CC2 | inactive
COc1ccc(CN(C)C[C@@H]2OCCCC[C@H](C)Oc3ccc(NC(=O)Nc4ccccc4)cc3C(=O)N([C@H](C)CO)C[C@H]2C)cc1 | inactive
CCN(CC)CCCCNc1ncc2cc(-c3c(Cl)cccc3Cl)c(NC(=O)NC(C)(C)C)nc2n1 | active
C[C@@H]1CCCCO[C@@H](CN(C)CC2CCCCC2)[C@H](C)CN([C@@H](C)CO)C(=O)c2cc(NC(=O)C3CCCCC3)ccc2O1 | inactive
COc1ccc(COCC23Oc4ccccc4[C@H]([C@H]2CO)n2c(c4ccccc4c(-c4ccccc4)c2=O)N3C)cc1 | active
C[C@H](CO)N1C[C@H](C)[C@H](CN(C)Cc2ccc(Oc3ccccc3)cc2)Oc2ccc(NC(=O)CCC(F)(F)F)cc2C1=O | inactive
C[C@H](CO)N1C[C@H](C)[C@@H](CN(C)C(=O)Nc2ccc3c(c2)OCO3)OCCCC[C@H](C)Oc2ccc(NC(=O)Nc3ccc(C(F)(F)F)cc3)cc2C1=O | inactive
C[C@@H]1CN([C@H](C)CO)C(=O)c2cc(NC(=O)Nc3ccc(F)cc3)ccc2O[C@@H](C)CCCCO[C@@H]1CN(C)S(=O)(=O)c1ccc(F)cc1 | inactive

From the antibiotic and cytotoxicity screens of Wong et al. (2023)
